A short description of experiment [1]: qHTS assay to identify small molecule antagonists of the glucocorticoid receptor (GR) signaling pathway - cell viability counter screen (AID 720693). Note: nearly all actives have a fitted effect of over 55% in size. For orientation: qHTS replaces the single test concentration by a dilution series.
Experiment [2] can be described thus: qHTS assay for identifying genotoxic compounds that show differential cytotoxicity against isogenic chicken DT40 cell lines with known DNA damage response pathways - wild type cell line (AID 743012). Note: nearly all actives have a fitted effect of over 60% in size. Note: potency is the fitted concentration of half-maximal effect. Summed up: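 Quantitative HTS on parental DT40 cells: 40 h compound treatment at 37 C/5% CO2, with viability then determined by CellTiter-Glo luminescence. Values serve as the DNA repair-proficient reference for differential cytotoxicity.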

Experiment [3] is described as follows: qHTS assay for identifying genotoxic compounds that show differential cytotoxicity against isogenic chicken DT40 cell lines with known DNA damage response pathways - Rad54/Ku70 mutant cell line (AID 743015). Note: nearly all actives have a fitted effect of over 60% in size. Note: potency is the fitted concentration of half-maximal effect.
Experiment [4] in a line: qHTS assay to identify small molecule antagonists of the androgen receptor (AR) signaling pathway - cell viability counter screen (AID 743033; note: nearly all actives have a fitted effect of over 45% in size).
A short description of experiment [5]: qHTS assay to identify small molecule antagonists of the androgen receptor (AR) signaling pathway using the MDA cell line - cell viability counter screen (AID 743041; note: nearly all actives have a fitted effect of over 45% in size). Summed up:
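Same-well cytotoxicity was assessed by CellTiter-Fluor in MDA-kb2 AR-luc cells after 16 h of compound treatment under R1881 agonism.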

The nature of experiment [6]: qHTS assay to identify small molecule antagonists of the thyroid receptor (TR) signaling pathway - cell viability counter screen (AID 743064). Note: nearly all actives have a fitted effect of over 50% in size. Note: potency is the fitted concentration of half-maximal effect. Put shortly: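 GH3.TRE-Luc rat pituitary cells dosed after 4 hr plating, co-stimulated with T3 at 1 nM final, incubated 23.5 h at 37 C. Viability measured in the same wells by CellTiter-Fluor fluorescence after 30 min further at 37 C.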

The nature of experiment [7]: qHTS assay to identify small molecule antagonists of the thyroid receptor (TR) signaling pathway (AID 743065). Note: series mostly up to about 70 µM; nearly all actives have a fitted effect of over 55% in size. Summed up:
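GH3.TRE-Luc rat pituitary cells (two TREs driving luciferase) were dosed with compound, then stimulated with 1 nM T3 (final) for 23.5 h at 37 C. ONE-Glo luminescence was the read-out, with CellTiter-Fluor fluorescence as the cytotoxicity counter-screen.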

For experiment [8], the system named is thyroid hormone receptor (rat, GH3 cells). In words: qHTS assay to identify small molecule agonists of the thyroid receptor (TR) signaling pathway (AID 743066; calls by dose curve).
Experiment [9] has as its target Estrogen receptor (Homo sapiens) (UniProt P03372). In words: qHTS assay to identify small molecule antagonists of the estrogen receptor alpha (ER-alpha) signaling pathway (AID 743069; active = well fitted curve in the direction sought with a large enough effect in the signal ratio in the repeat runs, not every such curve was filed as active; the % refers to the signal ratio). Put shortly:
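Reporter cells (ER-alpha-bla, HEK293 background) are conditioned overnight in stripped-serum medium (2% charcoal-stripped FBS). Compound and 17beta-estradiol exposure runs 18 hr at 37C, 5% CO2.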

Experiment [10] can be described thus: qHTS assay to identify small molecule antagonists of the estrogen receptor alpha (ER-alpha) signaling pathway - cell viability counter screen (AID 743074; calls by dose curve;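 note: HEK293 cells carrying ER-alpha-UAS-bla reporter stimulated with 17beta-estradiol; nearly all actives have a fitted effect of over 45% in size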).
The target in experiment [11] is Estrogen receptor (Homo sapiens) (UniProt P03372). In words: qHTS assay to identify small molecule agonists of the estrogen receptor alpha (ER-alpha) signaling pathway (AID 743075; calls by dose curve;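 note: HEK293 GripTite cells with ER-alpha and UAS-driven beta-lactamase reporter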).
Experiment [12] shares this target. In words: qHTS assay to identify small molecule agonists of the estrogen receptor alpha (ER-alpha) signaling pathway using the BG1 cell line (AID 743079). Note: nearly all actives have a fitted effect of over 20% in size. Note: potency is the fitted concentration of half-maximal effect.
The nature of experiment [13]: qHTS assay to identify small molecule antagonists of the estrogen receptor alpha (ER-alpha) signaling pathway using the BG1 cell line (AID 743080; calls by dose curve;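 note: BG1 cells stimulated with 17beta-estradiol alongside compound; series mostly up to about 70 µM; nearly all actives have a fitted effect of over 25% in size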). Summed up: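 Luminescence from a 4×ERE-luciferase reporter in BG1-Luc-4E2 cells served as read-out. Cells, pre-cultured 5 days in stripped-serum phenol-red-free medium, were exposed to compound with 17beta-estradiol co-stimulation for 21.5 h at 37 C.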

A short description of experiment [14]: qHTS assay to identify small molecule antagonists of the estrogen receptor alpha (ER-alpha) signaling pathway using the BG1 cell line - cell viability counter screen (AID 743081).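 Note: compound given together with 17beta-estradiol as the ER stimulus; series mostly up to about 70 µM; nearly all actives have a fitted effect of over 45% in size.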
Another experiment addresses Aromatase (Homo sapiens) (UniProt P11511). In words: qHTS assay to identify aromatase inhibitors (AID 743083). Note: series mostly up to about 70 µM; nearly all actives have a fitted effect of over 55% in size.
Experiment [15] in a line: qHTS assay for identifying genotoxic compounds that show differential cytotoxicity against isogenic chicken DT40 cell lines with known DNA damage response pathways - Rev3 mutant cell line (AID 743014). Note: nearly all actives have a fitted effect of over 55% in size.
The target in experiment [16] is Androgen receptor (Homo sapiens) (UniProt P10275). In words: qHTS assay to identify small molecule antagonists of the androgen receptor (AR) signaling pathway (AID 743035; active = well fitted inhibition curve with a large enough effect in the signal ratio in the repeat runs, not every such curve was filed as active; the % refers to the signal ratio). Put shortly: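 Cell line: GeneBLAzer AR-UAS-bla GripTite (HEK293). Stimulus: R1881 added after compound. Exposure: 16 h, 37C, 5% CO2. Readout: LiveBLAzer B/G FRET fluorescence after 2 h at room temperature.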

Experiment [17] shares this target. In words: qHTS assay to identify small molecule agonists of the androgen receptor (AR) signaling pathway (AID 743036; active = well fitted activation curve with a large enough effect in the signal ratio in the repeat runs, with a control signal flat, not every such curve was filed as active; the % refers to the signal ratio). Summed up: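 AR-UAS-bla HEK293 cells, plated 4 h before dosing, were treated with compound for 16 h at 37C. beta-Lactamase reporter read after 2 h with LiveBLAzer B/G FRET substrate at room temperature.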
The target is the same in experiment [18]. In words: qHTS assay to identify small molecule agonists of the androgen receptor (AR) signaling pathway using the MDA cell line (AID 743040; note: nearly all actives have a fitted effect of over 20% in size). Summed up:
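Human breast carcinoma MDA-kb2 reporter cells (MMTV-luc, AR/GR elements) were treated for 16 h at 37C in 0% CO2 following a 5 h settling period. Signal was quantified by ONE-Glo luminescence.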

Experiment [19] has the same target. In words: qHTS assay to identify small molecule antagonists of the androgen receptor (AR) signaling pathway using the MDA cell line (AID 743042; note: nearly all actives have a fitted effect of over 55% in size). Summed up: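 MDA-kb2 breast carcinoma cells carrying MMTV-luciferase (AR/GR responsive) were co-treated with compounds and the agonist R1881 for 16 h at 37C. Inhibition read as ONE-Glo luminescence; CellTiter-Fluor fluorescence measured in parallel for cytotoxicity.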

Several values for one entry are separate records, joined by “and”; a condition that tells them apart may be missing. Identical values can stand only once. Records with an inconclusive call do not appear. More than one record can exist for a structure, and the calls need not agree. Activity calls are given as the source filed them. Unless noted, calls come from the whole dose curve; as a rule, active = well fitted curve in the direction sought with a large enough effect in the repeat runs; inconclusive = weak or mixed curves; inactive = no such curve, though single readings can be large; an effect the other way counts as inactive or inconclusive.

Androgen receptor (Homo sapiens), sequence (P10275 whole entry, looked up): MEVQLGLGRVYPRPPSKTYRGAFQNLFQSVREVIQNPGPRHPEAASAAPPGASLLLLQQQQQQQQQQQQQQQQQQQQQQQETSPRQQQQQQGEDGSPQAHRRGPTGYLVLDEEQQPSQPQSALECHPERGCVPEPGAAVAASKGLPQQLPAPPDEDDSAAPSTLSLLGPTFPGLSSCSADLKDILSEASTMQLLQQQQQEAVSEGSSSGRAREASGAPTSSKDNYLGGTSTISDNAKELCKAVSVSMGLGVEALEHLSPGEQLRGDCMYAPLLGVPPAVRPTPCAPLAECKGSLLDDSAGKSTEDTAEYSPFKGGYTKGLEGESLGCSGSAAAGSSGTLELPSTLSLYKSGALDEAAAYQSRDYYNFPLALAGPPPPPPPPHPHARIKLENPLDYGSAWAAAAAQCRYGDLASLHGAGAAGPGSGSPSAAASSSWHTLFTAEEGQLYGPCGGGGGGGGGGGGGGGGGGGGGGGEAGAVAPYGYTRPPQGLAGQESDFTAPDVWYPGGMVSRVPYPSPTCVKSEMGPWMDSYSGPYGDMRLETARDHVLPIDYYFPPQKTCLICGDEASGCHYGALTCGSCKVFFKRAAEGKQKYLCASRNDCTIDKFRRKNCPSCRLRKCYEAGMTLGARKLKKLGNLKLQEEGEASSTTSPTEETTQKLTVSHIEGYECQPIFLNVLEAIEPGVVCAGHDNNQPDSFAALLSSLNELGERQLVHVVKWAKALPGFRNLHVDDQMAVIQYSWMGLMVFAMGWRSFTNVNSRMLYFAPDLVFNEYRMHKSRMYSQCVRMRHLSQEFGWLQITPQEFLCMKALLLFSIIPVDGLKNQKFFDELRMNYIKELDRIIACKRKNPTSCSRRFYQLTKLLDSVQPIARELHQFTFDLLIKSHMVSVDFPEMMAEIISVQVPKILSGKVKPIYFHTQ
Aromatase (Homo sapiens), sequence (P11511 whole entry, looked up): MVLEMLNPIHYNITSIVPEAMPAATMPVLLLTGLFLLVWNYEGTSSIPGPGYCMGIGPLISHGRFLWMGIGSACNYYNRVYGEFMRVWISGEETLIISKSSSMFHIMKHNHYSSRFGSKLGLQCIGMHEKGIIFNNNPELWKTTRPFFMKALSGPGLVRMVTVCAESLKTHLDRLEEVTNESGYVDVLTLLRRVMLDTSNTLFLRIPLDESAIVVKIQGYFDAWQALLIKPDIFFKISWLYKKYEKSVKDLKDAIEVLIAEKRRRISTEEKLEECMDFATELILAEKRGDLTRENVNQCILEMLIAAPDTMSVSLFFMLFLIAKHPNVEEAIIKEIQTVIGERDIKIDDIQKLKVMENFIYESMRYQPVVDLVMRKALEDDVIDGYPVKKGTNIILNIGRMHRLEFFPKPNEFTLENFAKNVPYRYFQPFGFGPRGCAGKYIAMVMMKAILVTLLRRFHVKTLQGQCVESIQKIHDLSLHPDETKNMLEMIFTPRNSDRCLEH
Estrogen receptor (Homo sapiens), sequence (P03372 whole entry, looked up): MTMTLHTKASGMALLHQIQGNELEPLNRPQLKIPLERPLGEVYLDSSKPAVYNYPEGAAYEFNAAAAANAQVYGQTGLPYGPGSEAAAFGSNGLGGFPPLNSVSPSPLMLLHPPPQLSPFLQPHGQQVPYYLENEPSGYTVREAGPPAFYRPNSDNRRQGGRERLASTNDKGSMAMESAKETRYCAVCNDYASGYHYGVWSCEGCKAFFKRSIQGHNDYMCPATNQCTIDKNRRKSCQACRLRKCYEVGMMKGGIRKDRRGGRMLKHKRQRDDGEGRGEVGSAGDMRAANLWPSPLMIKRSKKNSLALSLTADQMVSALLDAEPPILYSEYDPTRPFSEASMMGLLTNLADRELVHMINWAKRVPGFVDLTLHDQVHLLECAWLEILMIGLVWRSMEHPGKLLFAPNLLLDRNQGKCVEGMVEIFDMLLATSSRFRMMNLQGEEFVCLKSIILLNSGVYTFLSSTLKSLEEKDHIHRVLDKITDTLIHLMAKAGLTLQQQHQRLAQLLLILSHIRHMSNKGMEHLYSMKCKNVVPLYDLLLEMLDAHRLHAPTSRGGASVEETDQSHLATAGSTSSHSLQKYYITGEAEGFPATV

For `O=[N+]([O-])c1cc([As](=O)(O)O)ccc1O`, the Potency result in experiment [1], in experiment [2], in experiment [3], in [6], in experiment [7] and in [8] was “inactive” each time. The Potency entry (in experiment [9]; in experiment [12]; with Aromatase (Homo sapiens)) was “inactive” throughout. Besides, the outcome in experiment [4], in [5], in experiment [10], in experiment [11], in [13] and in experiment [14] was inactive.
For `Cc1ccc(O)c(C)c1`, the Potency result in [1], in experiment [2], in experiment [3], in [6], in experiment [7] and in [8] was “inactive” each time. Further, the Potency entry (in experiment [9]; in [12]; in the experiment with Aromatase (Homo sapiens)) was “inactive” in each case. The compound was called inactive in [4], in experiment [5], in experiment [10], in experiment [11], in experiment [13] and in [14].
`COc1nc(NC(C)C)nc(NC(C)C)n1`: the Potency result in experiment [1], in experiment [2], in experiment [15], in experiment [3], in [6] and in experiment [7] was “inactive” throughout. Also, the Potency entry (in experiment [8]; in experiment [9]; in experiment [12]; with Aromatase (Homo sapiens)) was “inactive” each time. Also, the call in experiment [5], in [10], in experiment [11], in experiment [13] and in experiment [14] was inactive.
`Cl/C=C/Cl`: the Potency result in experiment [1], in experiment [2], in [15], in experiment [3], in experiment [6] and in experiment [7] was “inactive” in each case. In addition, the Potency entry (in experiment [8]; in experiment [9]; in experiment [12]; in the experiment with Aromatase (Homo sapiens)) was “inactive” throughout. Moreover, the call in [5], in [10], in experiment [11], in experiment [13] and in experiment [14] was inactive.
Consider `COP(=S)(OC)Oc1ccc(SC)c(C)c1`, for which the Potency entry in [1], in [15], in [6], in [7], in experiment [8] and in experiment [9] was “inactive” in each case. In addition, the Potency result with Aromatase (Homo sapiens) was “inactive”. In addition, the Potency in experiment [2] is 54.5 µM (active); in experiment [3], “inactive and 61.1 µM (active)”; in experiment [12] it was 48 µM (active). Moreover, the compound was called inactive in experiment [5], in [10], in experiment [11], in experiment [13] and in experiment [14].
With `CNC(=O)O/N=C/C(C)(C)S(C)=O` (centres undefined), the Potency result in [1], in experiment [2], in experiment [3], in [6], in experiment [7] and in [8] was “inactive” in each case. For the same compound, the Potency result (in experiment [9]; in experiment [12]; in the experiment with Aromatase (Homo sapiens)) was “inactive” each time. Also, the call in [5], in experiment [10], in experiment [11], in experiment [13] and in [14] was inactive.
As for `C=CC(=O)OCC(CC)CCCC` (centres undefined), the Potency result (in experiment [1]; in experiment [6]; in experiment [7]; in [8]; with Aromatase (Homo sapiens)) was “inactive” throughout. Besides, the result in experiment [5], in experiment [10] and in experiment [14] was inactive.
Take `CC(C)c1cccc(C(C)C)c1O`: the Potency result in experiment [1], in experiment [2], in experiment [3], in experiment [16], in experiment [19] and in experiment [6] was “inactive” throughout. Besides, the Potency result (in experiment [7]; in [8]; in experiment [9]; in [12]; in the experiment with Aromatase (Homo sapiens)) was “inactive” throughout. The compound was classed as inactive in [17], in experiment [18], in [5], in [10], in [11] and in experiment [13]. The compound was classed as inactive in [14].
For `CN(C)NC(=O)CCC(=O)O`, the Potency result (in [1]; in experiment [6]; in experiment [7]; in experiment [8]; in the experiment with Aromatase (Homo sapiens)) was “inactive” each time. Further, the compound was called inactive in [5], in experiment [10] and in experiment [14].
In the case of `Nc1ccc(N)cc1`, the Potency result (in experiment [1]; in [7]; in [8]; with Aromatase (Homo sapiens)) was “inactive” in each case. For the same compound, the Potency is 54.7 µM (active) in [2]; 26.6 µM (active) and 21.8 µM (active) in experiment [3]; “inactive and 30.8 µM (active)” in [6]. For the same compound, the call in experiment [4], in [5], in [10] and in experiment [14] was inactive.

(Values after PubChem BioAssay (Tox21).)
